Screening results: PubChem BioAssay, National Center for Advancing Translational Sciences (NCATS)
Shiga toxin inh: A qHTS for Small Molecule Inhibitors of Shiga Toxin; Vero cells, Shiga toxin protein synthesis inhibition reporter; hit rate 9.2% among 290,000; inhibition, % at 38.7 µM; in the data active means inhibition mostly above about 28%, no sharp cut-off; inactive means mostly below about 43%; further: 0% is about no effect
Pf growth 96h: Primary qHTS for delayed death inhibitors of the malarial parasite plastid, 96 hour incubation | P. falciparum luciferase reporter growth, 96 h | Potency, µM (highest dose often 28.7 µM), for the others: at the highest dose activity change, negative = inhibition, hits mostly inhibitors | hit rate 6.9% among 320,000; further: potency means the concentration at half of the fitted maximal effect; on the % scale 0 is the no-effect control and ±100 the full control effect
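Infected RBCs, 2% Hct / 0.05% parasitemia final; luciferase-reporter P. falciparum; cpd 96 h, 37 C, 5% CO2; luciferase detection reagent; luminescence.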
Pf growth 48h: Primary qHTS for delayed death inhibitors of the malarial parasite plastid, 48 hour incubation; P. falciparum luciferase growth in erythrocytes, 48 h; Potency, µM (top dose mostly 28.7 µM), for the others: top-dose activity change, negative = inhibition, actives largely listed as inhibitors; hit rate 5.9% among 310,000; further: potency means the concentration at half of the fitted maximal effect; on the % scale 0 is the no-effect control and ±100 the full control effect
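Read-out is firefly luciferase luminescence from an integrated reporter in P. falciparum, so falling signal marks reduced parasite growth. Infected erythrocytes were at 2% hematocrit and 0.1% parasitemia (final) in Albumax-supplemented RPMI 1640.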
Cycloheximide cs: Cycloheximide Counterscreen for Small Molecule Inhibitors of Shiga Toxin; cell reporter, cycloheximide protein synthesis inhibition counterscreen; max response, %; hit rate 12% among 300,000; AID 2314, 2010; in the data active means max response mostly above about 13%, no sharp cut-off; inactive means mostly below about 14%; further: read at 38.3 µM for the half of the compounds with a filed dose; 0% is about no effect
Sm TGR block: qHTS Assay for the Inhibitors of Schistosoma Mansoni Peroxiredoxins; AID 485364, 2010; hit rate 3% among 360,000; Potency, µM (series often up to 114 µM), for inactives: at the top dose activity change, negative = inhibition, hits mostly inhibitors; purified TGR, DTNB reduction, TNB absorbance 405 nm; further: potency means the concentration at half of the fitted maximal effect; on the % scale 0 is the no-effect control and ±100 the full control effect; nearly all actives have a fitted effect of over 60% in size
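TGR 20 nM + NADPH 100 uM (dispensed conc.), cpd preinc 15 min RT; start with NADPH (500 uM addition) then DTNB (15 mM addition). Kinetic TNB absorbance, 405 nm filter. Four-parameter Hill fit across titration.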
NS1 function inh: qHTS Assay for Inhibitors of Influenza NS1 Protein Function; Potency, µM (doses to about 46.1 µM), inactives show at the highest dose activity, positive = more growth; hit rate 0.4% among 270,000; AID 2326, 2010; calls by dose curve; further: potency means the concentration at half of the fitted maximal effect; actives are rising curves; nearly all actives have a fitted effect of over 50% in size
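OD600 was taken as the measure of yeast growth restored by compound in an NS1-expressing S. cerevisiae strain. Cells had been washed out of glucose medium and diluted 1:100 into galactose -URA medium, pH 6.0.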
* hit, by the source's call; u = inconclusive; x = no result shown; [ ] = dose if it differs, or a comment. The list is not random: actives were taken first. Their share in the collection is about 21%. Unless noted, the call rests on the fitted dose curve; in most records, active means well fitted curve in the direction sought with a large enough effect; inconclusive means small, poorly fitted or top-dose-only effect, or another doubt; inactive means no such curve, though single readings can be large; an effect the other way counts as inactive or inconclusive.

SMILES	Shiga toxin inh	Pf growth 96h	Pf growth 48h	Cycloheximide cs	Sm TGR block	NS1 function inh
CC(C)NS(=O)(=O)c1ccc(NC(=O)C(C)Oc2ccc(C(=O)c3ccccc3)cc2)cc1 (centres undefined)	-22.2	2.33µM*	u	-4.1	6.6%	u
Nn1cnc2sc3c(c2c1=O)CCC3	-11.4	x	-8.7%	1.2	1.4%	-5.7%
CCOc1ccc(/C=N/NC(=O)Cc2ccccc2)cc1CN1CC2CC(C1)c1cccc(=O)n1C2 (centres undefined)	x	-17.7%	6.57µM*	x	-19.5%	x
Cc1ccc(-c2nc3ncccc3o2)cc1NC(=O)C(C)(C)C	-6.2	0.0%	2.1%	-2.9	-20.3%	8.3%
COc1ccc(NS(=O)(=O)c2ccc(OC)c(N(C)S(=O)(=O)c3ccc(Cl)cc3)c2)cc1	8.2	3.7µM*	11.7µM*	8.9	0.1%	22.5%
O=C(CCCc1ccccc1)Nc1ccccn1	74.1*	85.2%	27.6%	19.0*	x	-4.1%
CC(=O)Nc1ccc(NC(=O)CSc2ncc(C(=O)Nc3ccc(F)cc3)c(=O)n2C)cc1	x	35.6%	3.4%	x	-3.6%	x
CCSc1ncc(/C=N/Nc2ccc(F)cc2)n1C	52.4*	u	u	30.5*	-6.7%	-56.3%
O=C(NN=C1C2CC3CC(C2)CC1C3)c1cccs1	73.1*	59.7%	x	48.3*	-6.9%	-2.2%
O=C(O)CCc1ccc(-c2ccc(Br)cc2)n1-c1ccccc1O	x	x	x	x	-17.9%	x
COc1ccc(CCN(C)C2CCCN(S(=O)(=O)c3ccccc3F)C2)cc1OC (centres undefined)	-11.4	13.1µM*	u	-1.9	-22.9%	-0.8%
Cc1cccc2cc(C(c3nnnn3C(C)(C)C)N3CCN(C(=O)c4ccco4)CC3)c(=O)[nH]c12 (centres undefined)	-1.7	-24.9%	3.29µM*	-1.9	-5.8%	-19.0%
CCOC(=O)c1oc2c(c1C)-c1nn(Cc3cccc(Cl)c3)cc1CC2	x	x	x	x	-0.7%	x
O=C(CN(C(=O)c1csnn1)c1ccccc1C(F)(F)F)NCc1ccccc1	-4.8	-19.7%	-6.3%	-2.3	0.9%	-18.4%
O=C(O)c1ccccn1	x	69.4%	-11.4%	x	-2.4%	x
CCOc1ccc2ncc(S(=O)(=O)c3ccccc3)c(N3CCC4(CC3)OCCO4)c2c1	-2.3	10.4µM*	13.1µM*	-1.6	-9.4%	0.6%
Oc1ccc(/C=N/Nc2ccc(Cl)nn2)cc1O	35.9	u	30.8%	39.2*	u	8.4%
CCc1ccc(OCC(=O)N/N=C(\C)c2ccc(-n3ccnc3)cc2)cc1	51.2*	u	u	16.2*	0.9%	-11.5%
Fc1ccccc1CCNCc1cccc(Cl)c1Cl	26.6	126.8%	42.8%	18.5*	-26.0%	-20.6%
O=C(NCCCCC(NC(=O)c1ccc([N+](=O)[O-])cc1)C(=O)O)c1ccc([N+](=O)[O-])cc1 (centres undefined)	-2.6	0.9%	x	-3.5	-17.6%	3.4%
Cc1ccc(-c2nnc(CSc3nnc(COc4cccc5ccccc45)n3-c3ccccc3)o2)cc1	-20.4	13.1µM*	x	1.6	8.2%	u
CCCc1c(C)c2ccc(OCC(C)=O)cc2oc1=O	93.7*	27.1%	x	48.6*	-0.7%[11.4 µM]	-101.7%
CCOC(=O)NC(=S)Nc1ccc(C(C)(C)C)cc1	79.9*	u	u	33.4*	5.2%	-0.8%
CC(=O)Nc1ccc(NC2CCCCC2NS(=O)(=O)c2ccccc2)cc1 (centres undefined)	-2.6	8.28µM*	-4.7%	-1.5	-3.5%	0.8%
CCOC(=O)CCc1c(C)c2ccc(OCc3nn[nH]n3)cc2oc1=O	23.5	-23.3%	7.3%	-4.7	-28.4%	0.7%
SMILES	Shiga toxin inh	Pf growth 96h	Pf growth 48h	Cycloheximide cs	Sm TGR block	NS1 function inh
Cc1ccc(C)c(OC(=O)C2CSC3(C)CCC(=O)N23)c1C (centres undefined)	x	u	u	x	-12.4%	x
O=S(=O)(c1ccccc1)N(CC(F)(F)F)c1ccc(C(O)(C(F)(F)F)C(F)(F)F)cc1	-13.5	x	x	-5.1	x	x
O=C(NN=C1C2CC3CC(C2)CC1C3)c1ccccc1O	37.6	-24.7%	u	19.0*	30.4%	-2.6%
Cc1ccc(NC(=O)CN(Cc2ccco2)Cc2ccccc2O)cc1C	59.0*	u	u	26.1*	-9.4%	-18.7%
Cc1ccc2[nH]c(=O)c(C(c3nnnn3C(C)(C)C)N3CCN(C(=O)c4ccco4)CC3)cc2c1 (centres undefined)	-18.2	u	9.28µM*	4.3	u	6.9%
O=C(NCC(=O)N1CCCCC1)c1ccc(Cl)cc1Cl	58.3*	203.3%	x	49.3*	-8.4%	7.3%
COCCCNC(=O)Cc1ccc(S(=O)(=O)N2CCOCC2)s1	x	u	u	x	-3.6%	x
COc1ccc(-c2[nH]c(-c3ccc(Cl)cc3)nc2SCC(=O)NCC2CCCO2)cc1 (centres undefined)	x	x	x	x	1.1%	x
CCOC(=O)c1cc(-c2ccc(/C=C3/C(=O)NC(=O)C(C#N)=C3C)o2)ccc1Cl	22.2	38.0%	17.0%	5.7	7.94µM*	19.0%
CN(C)CCCSc1nc2ccccc2[nH]1	x	x	x	x	x	-2.0%
COc1ccc(Cl)cc1NC(=O)NC(C)C	-1.3	-39.9%[5.75 µM]	1.9%	-4.2	x	6.0%
O=C(Nc1ncc(Cc2cccc(Cl)c2)s1)c1ccc([N+](=O)[O-])cc1	-6.5	13.1µM*	u	-3.0	-17.6%	5.6%
COc1ccc(NC(=O)NN2CCOCC2)cc1OC	-6.0	-0.9%	9.6%	7.9	x	0.1%
CCOc1ccc(C2C(C#N)=C(N)Oc3c2c(=O)oc2ccccc32)cc1 (centres undefined)	-17.1	u	-8.8%	6.7	1.8%	8.9%
N#CC(C#N)=Cc1cccnc1	3.6	6.0%	-1.3%	-1.7	x	6.0%
CC(=O)c1cccc(NC2=NCC(C)S2)c1 (centres undefined)	5.4	13.1µM*	x	6.9	-28.7%	2.7%
Cc1ccc2oc(=O)c3cnn(CC(=O)N(C)c4ccc(F)cc4)c3c2c1	x	x	x	x	-1.9%	x
Cc1nc2scc(-c3ccc(Cl)cc3)c2c(=O)n1N	4.8	-33.8%	u	3.2	1.5%	-2.0%
CC(C)(C)c1ccc(NC(=O)Nc2ccc3ccccc3n2)cc1	-10.6	u	-11.0%	-1.6	5.8%	1.0%
CCC1CCCCN1CCCNC(=O)CCCOc1cc(=O)n(C)c2ccccc12 (centres undefined)	6.1	6.57µM*	-22.4%	4.7	9.1%	x
COc1ccc(C2C(C(C)=O)=C(C)Nc3ncnn32)c(OC)c1OC (centres undefined)	-5.0	-13.2%	-10.5%	0.9	-0.1%	-0.3%
COc1cccc(C(=O)C2CCCN(Cc3ccc(F)cc3)C2)c1 (centres undefined)	-2.3	-24.7%	u	-1.9	-1.6%	-14.3%
CCCC(=O)Nc1cc(-c2nc3ncccc3o2)ccc1Cl	-9.9	u	-37.5%	6.0	9.7%	u
CN(C)c1ccc(NC(=O)C2CCCN(S(=O)(=O)c3ccccc3)C2)cc1 (centres undefined)	-9.0	-16.1%	-19.9%	1.2	-15.5%	x
